Whole data set: some 140,000 sequences, median “enrichment ratio after two sorts for PhoP signalling” near 0, cut for the highest 2% near 11. Many of the other results were omitted from the sample, so the highest values are more common in it than they were.
B1: PhoQ; a variant is named by its letters at X, in order, P23837 (parent)
chain: MKKLLRLFFPLSLRVRFLLATAAVVLVLSLAYGMVALIGYSVSFDKTTFRLLRGESNLFYTLAKWENNKLHVELPENIDKQSPTMTLIYDENGQLLWAQRDVPWLMKMIQPDWLKSNGFHEIEADVNDTSLLLSGDHSIQQQLQEVREDDDDAEMTHSVAVNVYPATSRMPKLTIVVVDTIPVELKSSYMVWSWFIYVLSANLLLVIPLLWVAAWWSLRPIEALAKEVRELEEHNRELLNPATTRELTSLVRNLNRLLKSERERYDKYRTTLTDLTHSLKTPLXXLQXXLRSLRSEKMSVSDAEPVMLEQISRISQQIGYYLHRASMRGGTLLSRELHPVAPLLDNLTSALNKVYQRKGVNISLDISPEISFVGEQNDFVEVMGNVLDNACKYCLEFVEISARQTDEHLYIVVEDDGPGIPLSKREVIFDRGQRVDTLRPGQGVGLAVAREITEQYEGKIVAGESMLGGARMEVIFGRQHSAPKDE

Variants of: B1
Experiment: enrichment ratio after two sorts for PhoP signalling (ratio (wild type AVST 3.29)); higher = more functional
Conditions: with PhoP (E. coli)

Variant	enrichment ratio
KEFR	≤ 0.25
THMP	≤ 0.25
HPVY	≤ 0.25
MNCR	≤ 0.25
RSFL	≤ 0.25
YTFQ	≤ 0.25
TINS	9.25
TICK	1.1
TINY	≤ 0.25
AIQM	≤ 0.25
TIGM	21.8
TITM	17.6
TIPM	≤ 0.25
RIQM	≤ 0.25
TINM	15.1
TIQM	48.5
TIYM	2.83
TIWM	≤ 0.25
PGVE	≤ 0.25
FAIN	0.294
WTRP	≤ 0.25
TKVF	3.68
ANGQ	≤ 0.25
SYDT	≤ 0.25

Variant	enrichment ratio
PICE	≤ 0.25
LWID	≤ 0.25
FPRV	≤ 0.25
TRYF	≤ 0.25
GPCS	≤ 0.25
NCLV	1.12
AAAI	1.63
AANL	≤ 0.25
AACL	11.3
AACK	≤ 0.25
ANCV	3.79
KACV	≤ 0.25
AACA	7.7
IACL	≤ 0.25
AACV	16.2
AACS	17.3
AACE	6.4
AACI	12.2
NQPV	≤ 0.25
KGDN	≤ 0.25
WHVG	≤ 0.25
HKAD	≤ 0.25
LHMM	≤ 0.25
SKQW	≤ 0.25

Variant	enrichment ratio
QCCL	≤ 0.25
LETR	≤ 0.25
DAMY	≤ 0.25
MRVV	≤ 0.25
ASRL	≤ 0.25
ASHQ	≤ 0.25
ASTD	≤ 0.25
ASVY	2.98
KSVV	≤ 0.25
ASVV	14.5
ASVA	4.82
ASVK	0.907
ASMQ	29.9
ASVL	16.7
ASVT	15.2
EVAW	≤ 0.25
DHDV	≤ 0.25
YAYW	≤ 0.25
ANRY	≤ 0.25
RTRT	≤ 0.25
WPGL	≤ 0.25
ASVG	14.7
ASMW	5.78
KSAF	≤ 0.25

Variant	enrichment ratio
ASQN	≤ 0.25
ASMG	17.6
ASAF	15.1
ASMD	≤ 0.25
ASNL	4.93
AHAF	≤ 0.25
ASVC	5.25
KSVG	≤ 0.25
ASMN	19.6
VSHV	≤ 0.25
ELII	≤ 0.25
DHGN	≤ 0.25
NHFI	≤ 0.25
QTFL	1.72
YDLL	≤ 0.25
QRFQ	≤ 0.25
EHKV	≤ 0.25
LCMI	≤ 0.25
IHER	≤ 0.25
LAPE	≤ 0.25
VIMD	≤ 0.25
ASVI	5.75
AITG	11.5
ASVP	≤ 0.25

Variant	enrichment ratio
AMTG	2.78
ASSI	15.8
ASVM	12.1
ASMK	17
KSMK	≤ 0.25
ASRK	≤ 0.25
VHTG	≤ 0.25
VRSI	≤ 0.25
ASMA	2.9
YVIL	≤ 0.25
LYCG	≤ 0.25
RRIS	≤ 0.25
NHAY	≤ 0.25
QIHN	≤ 0.25
YWDR	≤ 0.25
YHEQ	≤ 0.25
IKMW	≤ 0.25
ASTG	14.7
ASMS	5.31
ASIG	12
ASEG	≤ 0.25
ASVE	21.7
ASHE	≤ 0.25
ASWG	≤ 0.25

Variant	enrichment ratio
ASMV	7.76
KSVE	≤ 0.25
ASMI	13.5
PNRW	≤ 0.25
LAVR	≤ 0.25
IMSG	≤ 0.25
RHEW	≤ 0.25
QSKD	≤ 0.25
VADS	≤ 0.25
DWYQ	≤ 0.25
YRSW	≤ 0.25
DMAS	≤ 0.25
ICAS	≤ 0.25
TMAS	15
KMAS	≤ 0.25
MTAS	12
MCAS	14
MKAS	≤ 0.25
MMAS	15.4
VCAS	≤ 0.25
MFAS	≤ 0.25
YTAS	≤ 0.25
MAAS	1.31
NQNV	≤ 0.25

Variant	enrichment ratio
NTIL	≤ 0.25
MCAI	8.95
GQFV	≤ 0.25
PTRG	≤ 0.25
IQLY	≤ 0.25
QVYW	≤ 0.25
GCPS	≤ 0.25
SHMN	≤ 0.25
FSMN	1.56
KSMN	≤ 0.25
GGMN	≤ 0.25
RGMN	≤ 0.25
TGMN	34.8
NHMN	≤ 0.25
TSMN	12.3
THMN	12.7
RHML	≤ 0.25
RVMN	≤ 0.25
GNFW	≤ 0.25
LDMA	≤ 0.25
ESWV	≤ 0.25
KCLD	≤ 0.25
RANI	≤ 0.25
GSIV	8.6

Variant	enrichment ratio
GSCA	0.424
GSWV	≤ 0.25
GSCV	16.6
GSCS	5.76
GSCI	10.8
GSMV	17.2
GSMW	≤ 0.25
GSCL	21.5
FTHE	≤ 0.25
HIYR	≤ 0.25
AWLF	≤ 0.25
YRSQ	≤ 0.25
HSWV	≤ 0.25
HSMH	≤ 0.25
HSMV	17
HSMG	1.29
HSMI	17.4
HSMW	≤ 0.25
WYLH	≤ 0.25
TLFF	≤ 0.25
AINV	≤ 0.25
SNRK	≤ 0.25
QKYP	≤ 0.25
IVDD	≤ 0.25

Variant	enrichment ratio
VLPC	≤ 0.25
HDDH	≤ 0.25
WDDD	≤ 0.25
TLSC	8.65
KQSC	≤ 0.25
CMSC	39.5
SDSC	2.35
STSC	11.6
MMSC	≤ 0.25
SQSC	11.7
SRSC	≤ 0.25
YTSC	≤ 0.25
FVKG	≤ 0.25
PVCQ	≤ 0.25
MPMY	≤ 0.25
HPTD	≤ 0.25
MFHP	≤ 0.25
IYSH	≤ 0.25
GGNT	≤ 0.25
TGAH	9.14
GGNY	≤ 0.25
GGAT	≤ 0.25
TGAT	18.1
TGNT	15.8

Variant	enrichment ratio
AGAH	11.2
RGAT	≤ 0.25
RGNT	≤ 0.25
AKAH	4.55
TGNY	16.9
RGNY	≤ 0.25
IMPT	≤ 0.25
STPE	≤ 0.25
SDDK	≤ 0.25
DTVG	≤ 0.25
MNVA	≤ 0.25
LNLH	≤ 0.25
MLMR	≤ 0.25
AGAT	11.3
CQWS	≤ 0.25
AGKR	≤ 0.25
CQVY	5.8
AGDT	≤ 0.25
CQNY	12.1
IKGI	≤ 0.25
DLMM	≤ 0.25
RFVW	≤ 0.25
QQLG	2.01
YTCS	≤ 0.25

Variant	enrichment ratio
ITCV	≤ 0.25
TTCS	18.7
ITCT	≤ 0.25
YTCT	≤ 0.25
LTCG	≤ 0.25
TTCT	12.8
YTCV	≤ 0.25
TTCV	17.3
TTCG	30.3
ITCS	≤ 0.25
YTCG	≤ 0.25
ATPS	≤ 0.25
KDFS	≤ 0.25
PMMQ	≤ 0.25
YYTW	≤ 0.25
RVTP	≤ 0.25
FDKV	≤ 0.25
TTCI	15.8
TTCK	5.62
TTCE	8.85
LIVW	≤ 0.25
CTSF	3.85
ATHF	≤ 0.25
ITSF	≤ 0.25

Variant	enrichment ratio
GTSM	10.6
YDSM	≤ 0.25
ATSF	11.9
AIMF	0.847
ATMF	16
ATSM	16.9
PAWP	≤ 0.25
TTFE	≤ 0.25
ANLY	12
GNLY	3.04
DNLY	≤ 0.25
AYLY	≤ 0.25
AILY	1.94
AKLY	19.7
KKLY	≤ 0.25
HKLY	≤ 0.25
TKLY	16.4
LENP	≤ 0.25
YGNS	≤ 0.25
ELCS	≤ 0.25
SDHR	≤ 0.25
RTCY	≤ 0.25
FQWN	≤ 0.25
KCYS	≤ 0.25

Variant	enrichment ratio
QRYS	≤ 0.25
MLYS	≤ 0.25
STYS	0.267
MKYS	≤ 0.25
MMYS	≤ 0.25
MEYS	25.6
QEYS	37
MCYS	12.8
LVRD	≤ 0.25
RKTS	≤ 0.25
MAFY	5.02
GGMD	≤ 0.25
RGMI	≤ 0.25
VGMW	≤ 0.25
LGMS	≤ 0.25
LGMA	≤ 0.25
VGMI	20.4
NGMI	0.49
NIMI	≤ 0.25
TGMI	13.2
LGMI	12.6
GGMI	12.3
VGMG	≤ 0.25

Source: a collection of fitness landscapes (doi:10.1126/science.1257360)
